Screens as filed in PubChem BioAssay.
Most compounds without a hit are left out; they make up all but 6.9% or so of the library.
GRIN3A LBD mod = NR3A (human) ligand-binding domain modulation; NR3A LBD differential scanning fluorimetry, Tm shift; 0% = protein alone, 100% = glycine-bound protein; actives 2.5% (n = 340,000); Tm shift relative to glycine control, % at 25 µM;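 active means melting temperature shift of at least 10% of the positive control shift, at one fixed dose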
Mdm2 MdmX PPI = human Mdm2/MdmX binding inhibition. AID 485346. inhibition, % at 8 µM. SaOS-2 split-luciferase Mdm2/MdmX complementation, luminescence. actives 3% (n = 330,000);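 active means inhibition of at least 50% at 8 µM in the primary screen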
Target sequence (O15151 whole entry, looked up): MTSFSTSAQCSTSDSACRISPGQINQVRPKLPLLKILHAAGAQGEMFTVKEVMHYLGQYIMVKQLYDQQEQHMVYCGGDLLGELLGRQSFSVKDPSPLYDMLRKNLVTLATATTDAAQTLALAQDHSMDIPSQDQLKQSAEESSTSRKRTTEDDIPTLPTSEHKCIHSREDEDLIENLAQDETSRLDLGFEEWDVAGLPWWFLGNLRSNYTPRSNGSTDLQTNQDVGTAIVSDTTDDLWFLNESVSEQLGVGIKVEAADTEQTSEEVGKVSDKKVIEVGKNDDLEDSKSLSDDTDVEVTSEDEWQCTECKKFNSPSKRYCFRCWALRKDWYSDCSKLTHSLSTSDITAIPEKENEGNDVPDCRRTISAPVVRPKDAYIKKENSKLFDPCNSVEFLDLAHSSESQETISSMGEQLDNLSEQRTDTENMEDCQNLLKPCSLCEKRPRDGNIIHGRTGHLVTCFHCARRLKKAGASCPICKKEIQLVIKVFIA
Target sequence (Q00987 whole entry, looked up): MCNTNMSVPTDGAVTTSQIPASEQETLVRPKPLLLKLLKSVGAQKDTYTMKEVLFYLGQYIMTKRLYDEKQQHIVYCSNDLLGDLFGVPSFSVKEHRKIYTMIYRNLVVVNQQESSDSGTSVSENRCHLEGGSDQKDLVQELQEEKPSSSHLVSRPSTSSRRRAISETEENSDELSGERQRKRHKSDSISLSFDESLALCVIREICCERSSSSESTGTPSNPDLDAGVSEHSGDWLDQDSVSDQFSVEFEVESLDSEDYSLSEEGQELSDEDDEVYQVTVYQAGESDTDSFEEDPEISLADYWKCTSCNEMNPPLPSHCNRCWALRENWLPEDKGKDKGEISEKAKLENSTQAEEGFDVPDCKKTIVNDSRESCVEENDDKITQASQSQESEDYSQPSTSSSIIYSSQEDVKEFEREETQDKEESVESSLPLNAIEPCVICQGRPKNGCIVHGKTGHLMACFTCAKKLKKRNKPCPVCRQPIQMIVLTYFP
CSC inhib = blocks cancer stem cells; cancer stem cell-like cells viability, luminescence; inhibition, % at 7.5 µM; actives 1.1% (n = 300,000); in the data active means inhibition above about 75%; inconclusive means no clear call, values can overlap the other calls; tested in HMLE shEcad cells
SKKanGAS inh = inhibitors of SKKanGAS S. pyogenes growth in kanamycin (SK-promoter or general growth effect) | BacTiter-Glo, 6 h | inhibition, % at 7.5 µM | actives 1.3% (n = 300,000) | AID 1662;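 active means mean replicate score, as percent of positive control median, at least 50; inconclusive means mean below 50 but one replicate at or above 50; inactive means mean and every replicate below 50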;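 further: strain carries kanamycin resistance gene driven by streptokinase promoter and grows in 40 µg/ml kanamycin; loss of luminescence reflects streptokinase promoter inhibition or plain growth inhibition; 0% = median of DMSO wells and 100% = positive control at its reference dose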
MPTP block = permeability transition pore inhibition; inhibition, % at 10 µM; actives 1.4% (n = 360,000); isolated mouse mitochondria, Ca2+ swelling absorbance, 30 min;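 active means inhibition of 50% or more, scaled per plate between neutral and stimulator controls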;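 further: 0% = DMSO wells given calcium and 100% = 1 mM EGTA wells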
Beta apoptosis = blocks beta cell apoptosis; INS-1E cytokine-induced death, ATP luminescence, 48 h; percent of positive-control rescue, neutral wells zero; protection from apoptosis, % (test concentration not listed); actives 0.8% (n = 300,000); AID 435005;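 active means Every replicate reaches about 75%, or at least half do and their mean reaches it too, limit read from the data; inconclusive means At least half of replicates reach the limit but their mean does not; inactive means Under half of replicates reach the limit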;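 further: 0% = cytokine-treated negative control wells and 100% = positive control rescue; higher means more ATP so stronger rescue from cytokine killing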
Mdm2 MdmX conf = human Mdm2/MdmX binding inhibition, confirmed; shares compounds with Mdm2 MdmX PPI; AID 489028; inhibition, % at 8 µM; luminescent assay; actives 55% (n = 10,000); in the data active means inhibition above about 40%
Full FLuc ctr = inhibits full-length luciferase, flagging false Mdm2/MdmX hits. inhibition, % at 8 µM. SaOS-2 full-length luciferase counterscreen, luminescence. shares compounds with Mdm2 MdmX PPI. actives 77% (n = 6,200);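 active means mean inhibition at 8 µM reaching about 37%, which flags the compound as non-specific, limit read from the data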;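 further: p53-null SaOS-2 cells with luciferase driven by a doxycycline-inducible promoter; compound on cells about two nights before reading with doxycycline added after day one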
* marks the source's active call; other numbers are inactive results; ? = inconclusive; nt = not tested or not shown.

SMILES | GRIN3A LBD mod | Mdm2 MdmX PPI | CSC inhib | SKKanGAS inh | MPTP block | Beta apoptosis | Mdm2 MdmX conf | Full FLuc ctr
O=C(NCCCN1CCCC1)c1ccc2c(Cl)c3c(nc2c1)CCCC3 | -3 | 72* | 7 | 5 | 0 | -1 | 51* | 45*
CCOC(=O)c1c(CN2CCN(C)CC2)n(-c2ccccc2)c2cc(Br)c(O)cc12 | 1 | 61* | 22 | -11 | -1 | -6 | 46* | 39*
Cc1ccc(C)c(N=Nc2ccc(O)c3ncccc23)c1 | -6 | 97* | 103* | 92* | 4 | 88* | 96* | 51*
COc1cc(NC(=O)C2=C(N3CCOCC3)/C(=C\c3ccc(N(C)C)cc3)CCC2)cc(OC)c1OC | -2 | 60* | 87* | 6 | 1 | 17 | 47* | 87*
Cc1cc(C)c2cc(C#N)c(SCC(=O)Nc3cc(C)on3)nc2c1 | 1 | 11 | -2 | 1 | 1 | 0 | nt | nt
Cc1ccc(S(=O)(=O)NCC2CCCO2)cc1 (stereo not given) | -1 | 6 | -21 | -3 | 2 | -6 | nt | nt
CCOc1ccccc1NC(=O)Cn1nnc(-c2ccc(OCC)c(OCC)c2)n1 | 0 | 88* | nt | -8 | 2 | nt | 7 | nt
COc1ccc(Cl)cc1/C=C/c1ccc2cccc(O)c2n1 | -1 | 50* | 58 | 89* | 2 | 24 | 1 | nt
COc1cccc(C2CC(=O)Nc3cc4c(cc32)CCC4)c1 (stereo not given) | -2 | 46 | 14 | -1 | -3 | 26 | nt | nt
CC(=O)Nc1ccc(S(=O)(=O)N2CCN(c3ccc(C)c(Cl)c3)CC2)cc1 | -4 | 19 | 9 | -16 | 0 | -1 | nt | nt
CCCCC(=O)N(C)c1c(CC)nc2c(OCCC)cccn12 | nt | nt | nt | nt | -1 | nt | nt | nt
C=CCn1c(SCc2c(C)noc2C)nc2sc(C)c(C)c2c1=O | -7 | 56* | 59 | 38 | 1 | 14 | 60* | 49*
CCCCNc1c(-c2cccc(-c3cc(C(C)=O)cs3)c2)nc2ccc(C)cn12 | -11 | 81* | 125* | 53* | 11 | 2 | 58* | 60*
O=C1N(c2ccccc2C(F)(F)F)O[C@]1(c1ccccc1)C1CCCCC1 | 2 | 85* | 70 | nt | 0 | -4 | 62* | 51*
CSc1nc(O)c(/C=C2\C=Nc3ccccc32)[nH]1 | 3 | -2 | -14 | -19 | 0 | 0 | nt | nt
Cc1cccc(CS(=O)(=O)c2ncc(Cl)c(C(=O)Nc3nnc(C(C)C)s3)n2)c1 | 3 | 96* | 107* | 0 | 0 | -20 | 88* | 50*
COc1cccc(-n2nnc3c(=O)n(CC(=O)Nc4cc(C)on4)cnc32)c1 | 1 | 24 | -10 | 5 | 1 | -12 | nt | nt
O=C(Nc1ccc(N2CCN(C(=O)c3ccccc3)CC2)c(Cl)c1)c1ccco1 | -16 | 12 | 12 | 7 | -1 | 11 | nt | nt
CCNC(=O)c1ccc(NS(=O)(=O)c2ccc3[nH]c(=O)[nH]c3c2)cc1 | 2 | 23 | -7 | 0 | -2 | -15 | nt | nt
COc1ccc(C(=O)Nc2sc3c(c2C(=O)O)CC(C)(C)OC3)cc1 | 1 | 3 | 51 | 5 | 0 | -9 | nt | nt
Cc1nn(CC(=O)NCCCN2CCCCC2)c(=O)c2cc(-c3ccccc3)nn12 | 0 | 17 | 3 | -1 | -1 | 0 | nt | nt
CC1Cc2ccccc2N1C(=O)c1cc2c(=O)n3ccccc3nc2n1C (stereo not given) | 0 | 53* | 18 | 2 | 0 | 0 | 10 | nt
CC[n+]1ccc(/C=C/c2c[nH]c3ccccc23)cc1 | -2 | 56* | 12 | 0 | 1 | 73 | 20 | nt
CC(NC(=O)c1ccc([N+](=O)[O-])o1)C1CC2CCC1C2 (stereo not given) | 1 | 1 | 55 | nt | -3 | -26 | nt | nt
COc1ccc(-c2oc3ccccc3c(=O)c2OC(C)=O)cc1 | 1 | 73* | 27 | 16 | 3 | 3 | 83* | 51*
SMILES | GRIN3A LBD mod | Mdm2 MdmX PPI | CSC inhib | SKKanGAS inh | MPTP block | Beta apoptosis | Mdm2 MdmX conf | Full FLuc ctr
CCOC(=O)C(C)N1C(=O)S/C(=C/c2ccc3c(c2)n(C)c(=O)n3C)C1=O (stereo not given) | 0 | 51* | 6 | 1 | -4 | -17 | 19 | nt
N=c1c2ccccc2nc2n1CCCCCCCCCCC2 | -1 | 59* | 36 | -1 | 43 | 97* | 24 | nt
CCOc1ccc(OCC(=O)Nc2ccccc2N2CCCC2)cc1 | 2 | 51* | -7 | 17 | -2 | -4 | 72* | 60*
CNc1ncnc2c1ncn2[C@H]1CN(CCc2ccccc2)C[C@@H](CO)O1 | nt | nt | nt | nt | 0 | nt | nt | nt
Cc1ccc2oc(C(F)(F)C(F)F)cc(=O)c2c1 | 0 | 25 | -12 | -14 | 0 | -6 | nt | nt
COc1cc(C(=O)N2CCN(c3ccc(C)cc3C)CC2)cc(OC)c1OC | 0 | 58* | 60 | -6 | 0 | 14 | 47* | 44*
COc1cc(NC(=O)CCc2c(C)[nH]c(=O)c(C#N)c2C)cc(OC)c1 | 0 | 7 | -8 | 0 | 2 | 1 | nt | nt
COc1ccc(S(=O)(=O)N2CCC(C(=O)Nc3cc(Cl)ccc3N3CCOCC3)CC2)cc1OC | 0 | 24 | 6 | -3 | -1 | -3 | nt | nt
Cc1c(Cc2ccccc2)sc(NC(=O)Cc2ccccc2)c1C(N)=O | -2 | 2 | 13 | 3 | -3 | -3 | nt | nt
Cc1cc(C)n(-c2ccc(NC(=O)C3CCCCN3Cc3cccc4c3OCO4)cc2)n1 (stereo not given) | -2 | 52* | nt | 2 | 0 | nt | 64* | 75*
O=C(CSc1nnnn1-c1ccccc1)Nc1nsc(-c2ccccc2)n1 | -3 | 84* | 1 | -7 | 0 | -8 | 81* | 28
C=CCNC(=O)c1c(O)c2cccc3c2n(c1=O)CCC3 | -3 | 66* | 5 | -1 | 1 | nt | 56* | 53*
COc1cc(C(CCN2CCOCC2)c2c(OC)cc(OC)c3c(-c4ccccc4)cc(=O)oc23)cc(OC)c1OC (stereo not given) | -2 | 31 | nt | nt | -2 | nt | nt | nt
Cc1ccc(NC(=O)COC(=O)CCc2ccccc2)cc1S(=O)(=O)N1CCOCC1 | 2 | -19 | -9 | nt | 0 | 1 | nt | nt
CC(=O)/C(C#N)=C1\NC(=O)C(Cc2ccc(C)c(Cl)c2)S1 (stereo not given) | -9 | 79* | 45 | 22 | 18 | -6 | 78* | 32
COc1ccc(C(=O)NC2CCCc3c2cnn3-c2cccc(C)c2C)o1 (stereo not given) | -2 | 74* | 15 | 0 | 3 | 15 | 48* | 46*
COc1cc(-c2ccc3oc(-c4cccc(C)c4)c(C#CC4(O)CCCCC4)c3c2)cc(OC)c1OC | -11 | 56* | 81* | nt | 0 | -1 | 11 | nt
O=C(OC1CCOC1=O)C1CCN(S(=O)(=O)c2ccc(Cl)c(C(F)(F)F)c2)CC1 (stereo not given) | 4 | 7 | 2 | -6 | -1 | -9 | nt | nt
CCC(C)CN1C(=O)CSCC1(C)C(=O)NC(C)C (stereo not given) | nt | nt | nt | nt | 0 | nt | nt | nt
COc1ccc(NC(=O)/C(Cl)=C(/Cl)S(=O)Cc2ccc(Cl)cc2)cn1 (stereo not given) | 0 | 97* | nt | nt | -6 | nt | 100* | 2
